# Results reported in PubChem BioAssay (NCI).
# The panel holds about 79,000 compounds, 15% with a hit somewhere; the sample as a whole holds those more often. Unmarked numbers belong to inactive results. The source made the active and inactive calls. Cut-off read from the data, not from the text of the source: active = growth inhibition above about 70%; inactive = the rest.
# Columns and labels:
# [1] = NCI Yeast Anticancer Drug Screen. Data for the rad50 strain (AID 155);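 note: 0% = growth of vehicle-only cultures of the same strain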; settings: S. cerevisiae rad50 strain growth inhibition, hits give high values
# Outline: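 DNA repair mutant yeast, compound exposure, growth read-out; inhibition is taken relative to vehicle.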
# [2] = NCI Yeast Anticancer Drug Screen. Data for the mec2-1 strain (AID 157); settings: S. cerevisiae mec2-1 strain, hits give high values
# Outline: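 Cells of the genetically defined mec2-1 yeast strain are incubated with test compound. Inhibition of growth is calculated against vehicle-treated controls.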
# [3] = NCI Yeast Anticancer Drug Screen. Data for the sgs1 mgt1 strain (AID 161);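 note: 0% = growth of cultures given vehicle only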; settings: S. cerevisiae sgs1 mgt1 strain, hits give high values
# Outline: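 Read-out: growth inhibition vs vehicle controls. Cells: mutant yeast strain deficient in DNA damage repair.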
# [4] = NCI Yeast Anticancer Drug Screen. Data for the cln2 rad14 strain (AID 165);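 note: 0% = growth equal to vehicle treated cultures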; settings: S. cerevisiae cln2 rad14 strain, hits give high values
# Outline: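 The screen exposed genetically defined yeast (cln2 rad14) to test compounds and scored growth inhibition relative to vehicle-treated controls.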
# [5] = NCI Yeast Anticancer Drug Screen. Data for the bub3 strain (AID 167); settings: S. cerevisiae bub3 mutant strain, hits give high values
# Outline: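 In this screen, a yeast mutant lacking normal mitotic checkpoint function is challenged with compound. Relative growth versus vehicle gives the inhibition value.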
# [6] = NCI Yeast Anticancer Drug Screen. Data for the mlh1 rad18 strain (AID 175); settings: S. cerevisiae mlh1 rad18 strain growth inhibition, hits give high values
# Outline: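 Compound-treated yeast growth, normalised to vehicle controls. Strain bears defined DNA repair mutations.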
# [7] = at 5.0 µM (retest, dose inferred, filed as 0.5)
# [8] = at 50.0 µM (retest, dose inferred, filed as 5.0)
Compound,"growth inhibition [1, 7]","growth inhibition [1, 8]",growth inhibition ([1]; at 50.0 µM),"growth inhibition [2, 7]","growth inhibition [2, 8]",growth inhibition ([2]; at 50.0 µM),"growth inhibition [3, 7]","growth inhibition [3, 8]",growth inhibition ([3]; at 50.0 µM),"growth inhibition [4, 7]","growth inhibition [4, 8]",growth inhibition ([4]; at 50.0 µM),"growth inhibition [5, 7]","growth inhibition [5, 8]",growth inhibition ([5]; at 50.0 µM),"growth inhibition [6, 7]","growth inhibition [6, 8]",growth inhibition ([6]; at 50.0 µM)
CCCCOC(c1ccccc1)N1CCCCC1 (stereo not given),0%,6%,28.8%,0%,11%,-10.7%,-3%,6%,35.8%,-3%,-12%,-13.6%,-4%,-4%,4.15%,-4%,-3%,7.35%
CCCCCCCCC(=O)NCCCNCCCNC(=O)CCCCCCCC,-17%,-17%,69%,-18%,-18%,50.2%,-4%,-4%,66.3%,-22%,-22%,92.2% (active),-28%,-28%,90.8% (active),-11%,-11%,89.3% (active)
CNC(=O)OCc1c(COC(=O)NC)c(-c2ccc(Cl)c(Cl)c2)n2c1Cc1ccccc1C2,-18%,97% (active),88.7% (active),-21%,98% (active),92.2% (active),-6%,85% (active),88.8% (active),8%,63%,90.8% (active),-23%,97% (active),88.1% (active),-11%,97% (active),87% (active)
CCCCCCSC(=Cc1cccc[n+]1C)SCCCCCC,98% (active),96% (active),99.5% (active),100% (active),98% (active),99.7% (active),100% (active),98% (active),99.7% (active),99% (active),95% (active),99.3% (active),98% (active),94% (active),99.5% (active),100% (active),97% (active),99.4% (active)
COc1cc2c(c(OC)c1OC)-c1ccc(SC)c(=O)cc1[C@@H](NC(=O)Oc1ccccc1)CC2,73% (active),31%,54%,24%,29%,-0.55%,-9%,9%,-2.45%,-12%,13%,1.65%,-8%,8%,0.9%,20%,43%,12.6%
C1CCC(CCNCCC2CCCCC2)CC1,-1%,99% (active),99% (active),-15%,99% (active),97.5% (active),25%,99% (active),99% (active),-15%,99% (active),98.7% (active),-8%,99% (active),98.5% (active),8%,99% (active),98.7% (active)
O=C1C(Cl)=C(Cl)C(=O)C2=C1CC(Cl)C(Cl)C2 (stereo not given),87% (active),98% (active),99.3% (active),90% (active),99% (active),99.3% (active),91% (active),97% (active),99.5% (active),37%,99% (active),99% (active),96% (active),98% (active),99.3% (active),95% (active),99% (active),99.2% (active)
N#CSc1ccc(O)c2ccccc12,75% (active),79% (active),90.2% (active),64%,87% (active),91% (active),19%,98% (active),91.7% (active),45%,98% (active),91% (active),42%,96% (active),90.3% (active),29%,74% (active),89.5% (active)
O=[N+]([O-])/C(Cl)=C/C(=C1/Nc2ccccc2O1)[N+](=O)[O-],17%,87% (active),79.9% (active),-11%,47%,65.6%,-14%,48%,72.5% (active),-12%,47%,65.4%,-15%,53%,71.2% (active),17%,75% (active),69%
CCC1C(c2cccc(OC)c2O)c2cc3c(cc2OC1N1CCCC1)OCO3 (stereo not given),21%,43%,-66.2%,22%,19%,-19.7%,26%,25%,-52.7%,31%,45%,-28.6%,17%,26%,-5.3%,22%,63%,-29.7%
c1cc2ccc1C1NCCCN1CCN1CCCNC1c1ccc(cc1)C1NCCCN1CCN1CCCNC21 (stereo not given),3%,-11%,-8.3%,-19%,-2%,-22.6%,-14%,3%,-2%,-25%,-8%,53.2%,-1%,-1%,4.1%,-28%,-14%,-31.4%
CS/C(=N\C(=S)Nc1ccccc1)Nc1ccccc1,0%,95% (active),99.2% (active),25%,94% (active),99.4% (active),38%,97% (active),96.3% (active),22%,96% (active),97.3% (active),34%,98% (active),99% (active),22%,95% (active),98.1% (active)
OC1CC2OC2C1O (stereo not given),-2%,3%,-6.25%,-5%,3%,3.75%,-2%,1%,-4.95%,-1%,-1%,69.6%,2%,7%,18.6%,-1%,2%,-11.4%
CN1COc2c(Cl)cc(Cl)cc2C1,-3%,85% (active),76.2% (active),-2%,45%,57.2%,0%,91% (active),-5.15%,-3%,46%,-4%,-4%,75% (active),45.5%,-1%,86% (active),42.5%
COc1ccc2c(Cc3ccccc3)c3[n+](cc2c1OC)CCc1cc2c(cc1-3)OCO2,2%,98% (active),98.8% (active),8%,97% (active),99.2% (active),4%,99% (active),99% (active),-1%,98% (active),98.2% (active),12%,98% (active),98.8% (active),-4%,97% (active),98.9% (active)
O=C(c1ccccc1)N1CCN(c2cccc(Cl)c2)CC1,0%,2%,29.2%,0%,2%,0.45%,-2%,8%,12.7%,-1%,10%,-26.1%,9%,93% (active),77.4% (active),1%,12%,16.3%
O=[N+]([O-])c1ccc(/C=N\OCc2cscn2)cc1,3%,46%,76.7% (active),-11%,74% (active),55.5%,-10%,73% (active),62.4%,0%,31%,-13.4%,-6%,88% (active),-19.4%,11%,79% (active),71% (active)
O=C(Nc1ccccc1C(=O)NC(=O)c1ccccc1NC(=O)c1ccccc1)c1ccccc1,-4%,99% (active),58.9%,10%,99% (active),57.5%,-2%,99% (active),54.8%,4%,99% (active),40.8%,-1%,99% (active),46.1%,5%,99% (active),63.5%
CC1=NOC(=O)/C1=C/c1ccc(Cl)c(Cl)c1,-2%,70% (active),31.9%,10%,20%,36.7%,-11%,31%,52.5%,8%,61%,2.1%,-3%,71% (active),33.9%,-10%,45%,43.1%
CN(C)c1ccc(/C=C/c2nc3ccccc3[nH]2)cc1,-2%,89% (active),54%,-9%,77% (active),56.8%,-3%,89% (active),37.1%,-7%,67%,16.7%,-10%,54%,14.6%,-13%,97% (active),80% (active)
